D2 ag-1 – activates the human D2 dopamine receptor; P14416; activation, % (test concentration not listed); 360,000 compounds, 0.084% hits; AID 624465; DiscoveRx PathHunter D2 beta-arrestin, luminescence, 90 min; 100% = 57 uM dopamine signal; in the data active = activation above about 40%
Target sequence (P14416 whole entry, looked up): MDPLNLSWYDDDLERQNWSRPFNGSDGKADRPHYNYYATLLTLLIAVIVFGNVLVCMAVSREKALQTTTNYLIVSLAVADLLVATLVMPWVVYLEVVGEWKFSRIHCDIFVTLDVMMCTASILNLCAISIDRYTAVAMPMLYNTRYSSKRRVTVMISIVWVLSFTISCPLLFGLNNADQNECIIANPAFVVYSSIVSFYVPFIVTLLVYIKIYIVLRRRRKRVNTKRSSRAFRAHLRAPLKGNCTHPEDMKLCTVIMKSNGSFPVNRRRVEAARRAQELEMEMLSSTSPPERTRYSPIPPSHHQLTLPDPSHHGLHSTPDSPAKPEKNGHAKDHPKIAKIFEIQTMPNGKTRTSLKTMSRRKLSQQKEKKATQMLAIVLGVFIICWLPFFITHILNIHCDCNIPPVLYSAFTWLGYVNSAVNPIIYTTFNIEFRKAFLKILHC
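Agonist mode: compounds alone added to overnight-plated D2 PathHunter cells for 90 min at 37 C, with 57 uM final dopamine (EC100) defining full response. Beta-arrestin recruitment detected by chemiluminescent reagent, read after 1 h at ambient temperature.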
D2 antag – antagonists of human D2 dopamine receptor; P14416; HEK293 TREx D2 cells, calcium flux, dopamine EC80; inhibition, % at 10 µM; 340,000 compounds, 2% hits; AID 485344; in the data active = inhibition above about 30%; inactive = below that, where a call was filed
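In this primary screen, negative modulation is detected by tracking calcium flux after an EC80 dopamine challenge in inducible HEK293 T-REx D2 cells preexposed to test compound for 180 s.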
B2AR arrestin – recruits beta-arrestin to the human beta2-adrenergic receptor | 330,000 compounds, 0.02% hits | beta-arrestin recruitment to beta2AR, cell-based reporter | AID 492947 | P07550 | Potency, µM (titrated, usually from 46.1 µM), usual class: activators; active = well fitted activation curve with a large enough effect; also: nearly all actives have a fitted effect of over 65% in size
D2 ag-2 – D2 dopamine receptor (human) agonism; HEK293 T-REx D2 cells, calcium flux agonist mode; activation, % at 2 µM; AID 485358; 340,000 compounds, 0.53% hits;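 active = activation over 3 SD above normal in the single-dose calcium agonist read, cut at about 30% in these data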
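Agonism is scored from calcium flux in a force-coupled, inducible HEK293 cell line expressing D2, read kinetically for 180 s after compound addition against dopamine controls.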
D2 PAM-1 – potentiates the human D2 dopamine receptor allosterically; 360,000 compounds, 0.23% hits; P14416; potentiation, % (test concentration not listed); DiscoveRx D2 beta-arrestin cells, luminescence, 90 min; 100% = 57 uM dopamine signal; in the data active = potentiation above about 50%
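D2 cells co-treated with compound plus 50 nM dopamine (EC20) for 90 min at 37 deg C to detect potentiation. Beta-arrestin recruitment was read as enzyme-fragment luminescence after 1 h at ambient temperature. Full response was set by 57 uM dopamine.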
D2 PAM-2 – D2 dopamine receptor (human) potentiation. HEK293 T-REx D2, calcium flux, EC20 dopamine potentiation. potentiation, % at 10 µM. 340,000 compounds, 0.34% hits. AID 485347;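 active = potentiation over 3 SD above the plate norm, cut at about 30% in these data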
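Calcium flux readout, no-wash dye, 1 read/s. Inducible HEK293 Trex D2 line, overnight 30 C. Compound alone 180 s (agonist flags), then EC20 dopamine, another 180 s to score potentiation.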
Large screens that a line does not name were inactive; ! = not active in a repeat. A selection: hits, their analogues and other compounds. The true share with any hit is near 2.4%.

COCCn1nnnc1CN1CCC(Cc2ccccc2)CC1	D2 PAM-2 38
CC1CC(C)(C)NC(=S)N1CCC(=O)NCCc1ccc(Cl)cc1 (centres undefined)	D2 antag 35
C=CC(C)(C)c1[nH]cnc1/C=C1\NC(=O)C(C(C)C)NC1=O (centres undefined)	D2 antag 76
O=C(c1ccc(N2C(=O)C3CC=C(Cl)CC3C2=O)cc1)N1CCCCC1 (centres undefined)	D2 antag 38
Cc1ccc(-c2nnn(CC(=O)N(c3ccccc3)C(C(=O)NC3CCCC3)c3ccco3)n2)o1 (centres undefined)	D2 antag 33
O=C(CCn1cnnn1)Nc1ccccc1F	none
COc1ccc(CC(=O)Nc2ccc3nc(SC)sc3c2)cc1OC	D2 ag-2 33
O=[N+]([O-])c1ccc(/C=N/NC(=S)Nc2ccc(Cl)cc2Cl)s1	D2 antag 45.4
Cc1cc(C(F)(F)F)n(-c2ccc(N)cc2)n1	none
Cc1ccccc1C(=O)N1N=C(c2cccc(NS(C)(=O)=O)c2)CC1c1cccs1 (centres undefined)	none
CN(C(=O)CN1C(=O)NC2(CCCc3ccccc32)C1=O)C1CCCCC1 (centres undefined)	none (no result: D2 antag, D2 ag-2, D2 PAM-2)
COc1cc(Cl)ccc1OCc1cc(C(=O)N2CCN(C)C(=O)[C@@H]2C)no1	none (no result: D2 antag, B2AR arrestin, D2 ag-2, D2 PAM-2)
COCCN1C(=O)CS/C1=C(/C#N)C(=O)NCc1ccco1	none
Cc1ccc(-c2csc(/C=C3/SC(C)C(=O)N3CC(=O)Nc3ccccc3F)n2)cc1 (centres undefined)	none (no result: D2 antag, B2AR arrestin, D2 ag-2, D2 PAM-2)
CCCCNC(=O)Cc1coc2ccc3ccccc3c12	D2 PAM-2 33
O=C(Nc1nc2c(F)cccc2s1)c1ccc([N+](=O)[O-])o1	D2 antag 33
COc1ccccc1OCCNC1CCCC1	none
Cc1cc(C)c(S(=O)(=O)NCCc2cc3c(C)ccc(C)c3[nH]c2=O)c(C)c1	none (no result: D2 ag-1, D2 antag, B2AR arrestin, D2 PAM-1)
COC(=O)[C@@]1(Cc2ccc(F)cc2)[C@H]2c3cc(C(=O)N4CCCC4)n(CCO)c3C[C@H]2CN1C(=O)c1ccccc1	none
CCOc1ccc(C2c3c(oc4ccc(C)cc4c3=O)C(=O)N2CCCN2CCOCC2)cc1 (centres undefined)	none (no result: D2 ag-1, D2 antag, B2AR arrestin, D2 PAM-1)
CCc1ccc(C(=O)NNC(=O)Cn2c(=O)cnc3ccccc32)cc1	none
Cc1ccc(S(=O)(=O)N2CCN(CC(=O)NC(=O)NCc3ccccc3)CC2)cc1C	none
Cc1cc(C)c2c(=O)cc(CSc3nnc(COc4ccccc4C)n3C)[nH]c2c1	none (no result: D2 ag-1, D2 antag, B2AR arrestin, D2 ag-2, D2 PAM-1)
O=[N+]([O-])c1ccc(/C=N/NS(=O)(=O)c2ccc(Cl)cc2)o1	D2 antag 45
Cc1cc(C(=O)CCC(=O)Nc2ncccc2O)c(C)s1	none
Oc1ccccc1-c1n[nH]c(=S)n1Cc1ccco1	none
O=C(NC1CCN(Cc2ccccc2)CC1)c1ccccc1Cl	none
Cc1ccc(-c2nc3ccsc3c(=O)o2)cc1	none
O=C(CCSCCC(=O)NCc1ccccc1)NCc1ccccc1	none
NC(N)=NC(N)=Nc1ccc2ccccc2c1	D2 antag 33
NNC(=O)CN1C(c2ccccc2Br)=Nc2ccc(Br)cc2C1c1ccccc1 (centres undefined)	none
COc1cc(/C=C2\SC(=Nc3ccc(Cl)c(C(=O)O)c3)NC2=O)c(Br)c(Br)c1O	D2 antag 37, D2 ag-2 87
Cc1ccc([N+](=O)[O-])cc1N=Nc1c(-c2ccc([N+](=O)[O-])cc2)[nH]n(C(N)=S)c1=O	B2AR arrestin 0.708µM
CCN1CCc2c(sc(N)c2C(N)=O)C1	D2 antag 38
C[N+](C)(C)CCN(Cc1ccc(Cl)cc1)c1ccccn1	none
N#CC1=C(N)N2C(=C(C#N)C1c1cccc(Br)c1)Nc1ccccc12 (centres undefined)	D2 antag 39
Cc1ccc(-c2cc(C(=O)O)c3cc(Br)ccc3n2)s1	D2 antag 31.0!
CC(NC(N)=O)C(=O)Nc1ccc(Cl)c(S(=O)(=O)Nc2ccc(Br)cc2)c1 (centres undefined)	none
COc1ccc(C)c(NC(=O)NCCc2cnc[nH]2)c1	D2 antag 38
O=C(NC1CCCC1)c1cc(-c2ccccc2Cl)on1	D2 antag 50
COc1ccccc1N1CCN(c2csc3ccccc3c2=O)CC1	none (no result: D2 ag-1, D2 antag, B2AR arrestin, D2 PAM-1)
COc1ccc(CNC(=O)c2cc(-c3ccccc3OC)on2)cc1	D2 antag 91.3
Cc1cc(Br)ccc1NC(=O)CNC(=O)CNc1cccc([N+](=O)[O-])c1	D2 antag 31
O=c1c2ccccc2nc(-c2ccc([N+](=O)[O-])cc2)n1O	D2 PAM-2 31
O=C(NCc1ccccc1F)c1ccc2ccccc2n1	D2 PAM-2 33.6
O=C(c1ccc(F)cc1)C1CCN(C(=S)Nc2ccc(F)cc2)CC1	D2 antag 47
COc1ccc(-n2cnc3sc(-c4ccccc4)cc3c2=O)cc1	none
COc1ccc2cc(-c3cn4c(n3)sc3cc(F)ccc34)c(=O)oc2c1	none (no result: D2 ag-1, D2 antag, B2AR arrestin, D2 PAM-1)
CCN(C(=O)c1c(-c2ccccc2Cl)noc1C)C1CCCCC1	D2 PAM-2 47.1
COc1ccccc1CNC(=O)C1(C)Oc2cccnc2NC1=O (centres undefined)	none
COc1ccc(S(=O)(=O)N2CCC(C(=O)O)(c3ccccc3)CC2)cc1	none
COc1ccc(NC(=S)N(CCCN2CCCC2)Cc2cccs2)cc1	none
CCOC(=O)N1CCC(NC(=O)CCC(=O)N2CCOc3ccc(Cl)cc32)CC1	none
O=C1C2CCCCN2C(=O)N1CCN1CCN(c2ccc(F)cc2)CC1 (centres undefined)	none (no result: D2 antag, B2AR arrestin, D2 ag-2, D2 PAM-2)
N/C(=N\OC(=O)c1cccc(F)c1)c1ccccc1	D2 ag-1 inconclusive, D2 PAM-1 57
O=C1CC(N2CCC(c3nc4ccccc4s3)CC2)C(=O)N1 (centres undefined)	D2 antag 33 (no result: D2 PAM-2)
COCCNC(=S)N1CCC(C(=O)c2ccc(F)cc2)CC1	none (no result: D2 antag, B2AR arrestin, D2 ag-2, D2 PAM-2)
Cc1ccccc1NC(=O)CSC1=C(C#N)C(c2ccsc2)CC(=O)N1 (centres undefined)	D2 antag 37
O=C(COC(=O)c1ccc2c(c1)OCCO2)Nc1ccc(F)cc1F	none (no result: D2 antag, D2 ag-2, D2 PAM-2)
O=C(Nc1ccc2nc3n(c(=O)c2c1)CCCCC3)C(=O)N1CCN(c2ccc(F)cc2)CC1	D2 antag 34.3
Cc1ccccc1-c1nnn(Cc2ccc(F)cc2Cl)n1	none

Compound activity as filed in PubChem BioAssay.
